Bioassay records from PubChem BioAssay.
BAZ2B inh: blocks human BAZ2B | Q9UIF8 | AlphaScreen BAZ2B-H3K14Ac peptide displacement | Potency, µM (doses to about 114 µM), usual class: inhibitors | 4.4% of 360,000 active | AID 504333; further: nearly all actives have a fitted effect of over 60% in size
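BAZ2B 50 nM plus b-H3(5-23)K14Ac 50 nM, PBS pH 7.4/0.01% Tween-20, 30 min RT; compound added (max 110 uM), 30 min RT; streptavidin donor/Ni-chelate acceptor beads 10 ug/mL final, 20 min dark; AlphaScreen read.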
HP1b chromo inh: inhibitors of HP1-beta chromodomain binding to methylated histone tails | AlphaScreen HP1-beta / biotin-H3K9me3 peptide binding | Potency, µM (top dose mostly 114 µM), actives largely listed as inhibitors | 0.56% of 390,000 active; further: nearly all actives have a fitted effect of over 70% in size
Target sequence (P83916 whole entry, looked up): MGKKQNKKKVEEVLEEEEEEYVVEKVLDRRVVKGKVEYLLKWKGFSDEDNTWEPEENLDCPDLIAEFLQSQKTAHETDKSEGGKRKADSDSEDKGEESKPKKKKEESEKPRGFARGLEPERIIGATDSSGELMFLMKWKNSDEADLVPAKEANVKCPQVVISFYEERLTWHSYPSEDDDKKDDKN
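AlphaScreen: HP1-beta (50 nM) preformed 30 min with biotin-H3(1-18)K9me3 peptide (50 nM) in PBS pH 7.4, 0.01% Tween-20. Compound added for 30 min at RT, then streptavidin donor/nickel chelate acceptor beads (10 ug/mL) for 30 min.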
L3MBTL1 inh: L3MBTL1 (human) inhibition | AlphaScreen L3MBTL1–H3K9me1 peptide binding | Potency, µM (highest dose often 57.1 µM), hits mostly inhibitors | 0.66% of 230,000 active; further: nearly all actives have a fitted effect of over 60% in size
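L3MBTL1 50 nM + b-AHA-H3(1-15)K9me1 75 nM, 30 min RT; compound added, 30 min RT; streptavidin donor/Ni-chelate acceptor beads 10 ug/mL each final, 30 min RT dark; AlphaScreen read.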
Sfp PPTase inh: Sfp phosphopantetheinyl transferase inhibition; Potency, µM, actives largely listed as inhibitors; Biochemical Sfp PPTase activity, qHTS; Q9F4F7; 3.5% of 310,000 active;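 further: the enzyme is Sfp with the accession as filed and its product quenches rhodamine fluorescence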
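Fluorescence-quenching assay with 15 nM Sfp, 5 uM rhodamine-CoA and 12.5 uM BHQ-2-labelled ybbR peptide in pH 7.6 Hepes/MgCl2 buffer. Enzyme was pre-incubated with compound for 15 min at room temperature. Rate was taken from the 30-min fluorescence change (525/598 nm).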
JMJD2A Tudor inh: inhibitors of human JMJD2A Tudor domain. AlphaScreen JMJD2A-Tudor / H3K4me3 peptide binding. O75164. Potency, µM (top dose mostly 114 µM), usual class: inhibitors. 4.4% of 390,000 active; further: nearly all actives have a fitted effect of over 50% in size
G9a inh: inhibitors of human histone lysine methyltransferase G9a. Q96KQ7. G9a H3K9 monomethylation, AlphaScreen, 2 h. Potency, µM (highest dose often 102 µM), actives largely listed as inhibitors. 8.8% of 350,000 active. AID 504332; further: nearly all actives have a fitted effect of over 75% in size
Target sequence (Q96KQ7 913-1193 limits assumed): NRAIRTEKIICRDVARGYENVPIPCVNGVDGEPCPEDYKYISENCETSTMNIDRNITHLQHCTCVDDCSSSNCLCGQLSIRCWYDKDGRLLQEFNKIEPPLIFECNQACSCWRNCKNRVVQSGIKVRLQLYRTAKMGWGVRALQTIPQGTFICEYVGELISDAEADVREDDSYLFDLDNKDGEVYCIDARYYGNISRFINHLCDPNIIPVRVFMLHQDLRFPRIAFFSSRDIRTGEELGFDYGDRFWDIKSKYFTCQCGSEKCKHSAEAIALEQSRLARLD
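Quantitative HTS format: methyltransferase activity on a biotin-tagged H3K9 peptide is measured by AlphaScreen, using a rabbit anti-monomethyl-H3K9 antibody with streptavidin donor and anti-IgG acceptor beads. Final levels are 20 nM enzyme, 500 nM peptide, 20 uM SAM; 2 h RT.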
Each line names hits and unclear results; the compound was inactive in the other large screens. Only some compounds are listed: those with a hit (about 12% of all), similar ones and a draw of the others. The call rests on the fitted dose curve; in most records, active means well fitted curve in the direction sought with a large enough effect; inconclusive means small, poorly fitted or top-dose-only effect, or another doubt; inactive means no such curve, though single readings can be large; an effect the other way counts as inactive or inconclusive.

COc1ccccc1C(=O)Nc1ccc(S(=O)(=O)Nc2cnc3ccccc3n2)cc1	none (no result: L3MBTL1 inh)
COc1ccc(CCNC(=O)c2cc3c(=O)n4cccc(C)c4nc3s2)cc1OC	G9a inh 28µM (no result: L3MBTL1 inh)
COCC(=O)N1CCC[C@@]2(CCN(C(=O)Nc3cccc(F)c3)C2)C1	none (no result: BAZ2B inh, HP1b chromo inh, L3MBTL1 inh, JMJD2A Tudor inh)
O=C(c1ccc(N2CCOCC2)cc1)N1CCCC(Nc2ccccc2)C1 (stereo not given)	JMJD2A Tudor inh inconclusive (no result: L3MBTL1 inh)
CC(=O)c1cccc(-n2nnnc2SCC(=O)N2CCCC2)c1	G9a inh 56.2µM
Cc1cccc(N(Cc2cc(=O)[nH]c3ccccc23)C(=O)C(C)C)c1	none
Cc1c(C(=O)N2CCN(C3CCS(=O)(=O)C3)CC2)oc2ccc(Cl)cc12 (stereo not given)	none (no result: Sfp PPTase inh)
CC(C)COc1ccc(C(=O)Nc2scc(-c3ccc(Br)cc3)c2C(=O)OC(C)C)cc1	none (no result: L3MBTL1 inh, Sfp PPTase inh)
O=[N+]([O-])c1c(Nc2cccc(O)c2)cc(Cl)c2nonc12	BAZ2B inh inconclusive, Sfp PPTase inh 56.2µM, JMJD2A Tudor inh inconclusive, G9a inh 44.7µM
CCN(CC)CCn1c(=N)n(CCOc2ccccc2)c2ccccc21	none (no result: L3MBTL1 inh)
Cc1ccc(S(=O)(=O)N2CCCCC2)cc1NC(=O)CSCC(=O)O	G9a inh 50µM
CCC(CC)C(=O)N1CCN(c2ccccc2)CC1	G9a inh 79.4µM
Cc1ccc(Nc2nc(N)c([N+](=O)[O-])c(NCc3ccco3)n2)cc1C	BAZ2B inh inconclusive, HP1b chromo inh inconclusive, JMJD2A Tudor inh inconclusive, G9a inh inconclusive
COc1cc(OC)cc(-c2cc3nc(C)cc(N4CCN(C(=O)c5ccco5)CC4)n3n2)c1	Sfp PPTase inh inconclusive (no result: HP1b chromo inh, L3MBTL1 inh, JMJD2A Tudor inh)
O=C1c2cccc3cccc(c23)C(=O)N1CCCc1n[nH]c(=S)n1-c1ccccc1	JMJD2A Tudor inh 13µM, G9a inh 4µM
COc1ccc(-n2c(Cc3cccn3C)nnc2SCC(=O)Nc2ccc(C)c(Cl)c2)cc1	BAZ2B inh inconclusive, JMJD2A Tudor inh inconclusive, G9a inh 44.7µM
Cc1ccc(C(=O)Nc2nc(=O)n(C)s2)cc1	none (no result: G9a inh)
CN(Cc1cccs1)C(=O)COC(=O)CNC(N)=O	none (no result: L3MBTL1 inh)
COc1cc(Cl)c(NS(=O)(=O)c2ccc(-c3cnc(C4CC4)o3)cc2)c(OC)c1	BAZ2B inh inconclusive (no result: L3MBTL1 inh, Sfp PPTase inh)
N#Cc1c2n(c(=S)n(-c3ccccn3)c1=O)CCCCC2	G9a inh 22µM
CN(Cc1cccs1)C(=O)CSc1nc(N)cc(N)n1	JMJD2A Tudor inh 79.4µM (no result: BAZ2B inh)
CCN(CC)C(=O)c1ccc(S(=O)(=O)NCc2cccnc2)cc1	G9a inh 79µM (no result: L3MBTL1 inh)
CCn1c(CCn2ccnc2C)n[nH]c1=S	JMJD2A Tudor inh 22µM, G9a inh inconclusive
COC(=O)c1c(NC(=O)COc2ccc(C)cc2Br)sc2c1CCCC2	none (no result: L3MBTL1 inh, Sfp PPTase inh)
COc1cc(/C=C2\SC(=S)N(C(C(=O)O)c3ccccc3)C2=O)cc(OC)c1OC (stereo not given)	BAZ2B inh inconclusive, Sfp PPTase inh 50.1µM, G9a inh inconclusive
Cn1cc(Br)c(NC(=O)/C=C/C(=O)O)n1	Sfp PPTase inh 8.9µM, G9a inh 0.71µM
CCC(C(=O)N1CCN(c2cccc(Cl)c2)CC1)c1ccccc1 (stereo not given)	none
COc1ccccc1NC(=O)CSc1nc2sc(C)c(C)c2c(=O)n1C	Sfp PPTase inh inconclusive (no result: L3MBTL1 inh)
CCCCOC(=O)C1CCCC(C(=O)OCCCC)N1 (stereo not given)	G9a inh 50.1µM
CSCCC(NS(=O)(=O)c1ccc2c(c1)oc(=O)n2C)C(=O)NCc1ccc(F)cc1 (stereo not given)	none (no result: L3MBTL1 inh, Sfp PPTase inh)
COc1cccc(Cn2ncc3c4sc(SC)cc4n(C)c3c2=O)c1	none (no result: BAZ2B inh, HP1b chromo inh, L3MBTL1 inh, Sfp PPTase inh, G9a inh)
Cn1cccc1Cc1nnc(SCC(N)=O)n1-c1ccc(F)cc1	G9a inh 89.1µM
